PNC inhibitor: perinucleolar compartment assembly inhibition; 140,000 tested, 3.1% active; AID 2417; PC3M PTB-GFP, PNC prevalence imaging, 16 h; active compounds read low; activity change (PNC), negative = inhibition, % at 10 µM;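 active = readout at or below -70, meaning at least 70% loss of cells showing the perinucleolar compartment, a nuclear body marking cancer cells; inconclusive = readout between -30 and a set limit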
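Read-out is percentage of cells bearing a perinucleolar compartment, from automated 20x imaging of fixed, Hoechst-stained PC3M PTB-GFP cells. Cells were seeded 4 h, then exposed 16 h to compound (23 nl of library stock) in duplicate plates.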
ALDH1A1 block: inhibitors of human aldehyde dehydrogenase 1A1 | P00352 | Purified ALDH1A1, NADH fluorescence, propionaldehyde substrate | Potency, µM (titrated, usually from 75.3 µM), usual class: inhibitors | 220,000 tested, 7.3% active | AID 1030; active = well fitted inhibition curve with a large enough effect, not every such curve was filed as active; inconclusive = small, poorly fitted or top-dose-only effect, or another doubt; inactive = no such curve, though single readings can be large or run the other way
HttQ103 aggreg: inhibitors of mutant huntingtin aggregate formation in PC12 cells; PC12 HttQ103-GFP aggregates, Acumen cytometry, 40 h; Potency, µM (highest dose often 46.1 µM), hits mostly inhibitors; 220,000 tested, 1.1% active; AID 1688; also: nearly all actives have a fitted effect of over 60% in size
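Aggregate formation scored by laser-scanning cytometer (488 excitation, 500–530 emission) in lysed PC12 cells expressing Q103-GFP after 100 nM tebufenozide induction; library tested in dose series, with ATPLite reagent added in the multiplex.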
CBFb-RUNX1 inh: blocks binding between human CBF-beta and RUNX1 | Q01196+Q13951 | AlphaScreen CBFb-His/RUNX1-biotin binding, biochemical | Potency, µM (titrated, usually from 59.8 µM), actives largely listed as inhibitors | 230,000 tested, under 10 active
Target sequence (Q01196 whole entry, looked up): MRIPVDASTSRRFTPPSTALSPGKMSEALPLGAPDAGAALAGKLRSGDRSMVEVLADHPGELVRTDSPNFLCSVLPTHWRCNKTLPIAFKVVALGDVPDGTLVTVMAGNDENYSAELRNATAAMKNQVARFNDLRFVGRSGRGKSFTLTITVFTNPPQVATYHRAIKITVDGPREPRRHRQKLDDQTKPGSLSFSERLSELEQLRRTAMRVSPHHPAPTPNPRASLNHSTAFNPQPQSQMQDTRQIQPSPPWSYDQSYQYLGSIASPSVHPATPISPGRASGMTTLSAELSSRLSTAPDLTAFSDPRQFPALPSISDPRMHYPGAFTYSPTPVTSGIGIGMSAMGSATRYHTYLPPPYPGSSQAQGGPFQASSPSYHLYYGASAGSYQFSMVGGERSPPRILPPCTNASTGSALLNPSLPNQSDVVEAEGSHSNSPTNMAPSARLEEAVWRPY
Target sequence (Q13951 whole entry, looked up): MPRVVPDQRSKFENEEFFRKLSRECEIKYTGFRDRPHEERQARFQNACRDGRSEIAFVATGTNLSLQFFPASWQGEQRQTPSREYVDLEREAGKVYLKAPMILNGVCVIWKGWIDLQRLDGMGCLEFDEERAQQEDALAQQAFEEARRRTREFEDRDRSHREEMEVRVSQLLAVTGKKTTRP
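AlphaScreen binding: CBFb-His and RUNX1-biotin (30 nM each) preincubated 20 min, compound added for 15 min, then nickel and streptavidin beads for 90 min, all at room temperature. Disruption of the interaction by any mechanism counts as activity.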
HTT cytoprotect: cytoprotection in Huntington HTT-Q103 PC12 cell model; 230,000 tested, 0.14% active; Potency, µM (top dose mostly 56.4 µM), usual class: activators; PC12 HTT-Q103 induced, cytoprotection, ATP luminescence, 40 h; also: nearly all actives have a fitted effect of over 45% in size
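Rat PC12, Q103 Htt exon1-GFP fusion, ecdysone promoter; tebufenozide inducer 100 nM final; compound titration; qHTS, 1500 cells/well; ATPlite luminescent read.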
HPGD inh: inhibitors of human 15-hydroxyprostaglandin dehydrogenase (HPGD); purified HPGD, NADH fluorescence kinetic, PGE2 substrate; AID 894; 150,000 tested, 4.3% active; P15428; Potency, µM, usual class: inhibitors; active = well fitted inhibition curve with a large enough effect, not every such curve was filed as active; inconclusive = small, poorly fitted or top-dose-only effect, or another doubt; inactive = no such curve, though single readings can be large or run the other way
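20 nM HPGD preincubated 15 min at room temperature with compound in 50 mM Tris-HCl pH 8, 0.01% Tween 20. Started with 1 mM NAD+ and 30 uM prostaglandin E2; NADH fluorescence (360/450 nm) read 5 times over 30-s intervals, last minus first.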
Large screens that a line does not name were inactive; ! = not confirmed by another sample. In the library only some 11% were active in any assay of this set; here they are far more common. Unless noted, calls follow the shape of the dose curve; as a rule, active = well fitted curve in the direction sought with a large enough effect; inconclusive = small, poorly fitted or top-dose-only effect, or another doubt; inactive = no such curve, though single readings can be large; an effect the other way counts as inactive or inconclusive.

CCOC(=O)c1c(C)[nH]c(C(=O)/C(C#N)=C/c2ccc(OCC)cc2)c1C	PNC inhibitor inconclusive, ALDH1A1 block 3.2µM
NS(=O)(=O)c1ccc(N2CCCC2=O)c([N+](=O)[O-])c1	none (no result: PNC inhibitor, HPGD inh)
CCCCC/C=C\C/C=C\CCCCCCCC(=O)O	ALDH1A1 block 18µM!, HPGD inh 8.9µM! (no result: PNC inhibitor)
CC(CNC(=O)C(=O)NC(C)CCc1ccccc1)Cc1ccccc1 (configuration not stated)	none
CC(Oc1ccccc1)C(=O)Nc1cccc([N+](=O)[O-])c1 (configuration not stated)	none (no result: PNC inhibitor, HPGD inh)
O=c1cc(-c2cccc(F)c2)[nH]c2cc(F)ccc12	none (no result: PNC inhibitor, HttQ103 aggreg)
CCc1ccc(NC(=O)c2cc(C(C)C)on2)cc1	ALDH1A1 block inconclusive
Oc1ccc2ccccc2c1/C=N/Nc1ccccc1	ALDH1A1 block 18µM, HttQ103 aggreg inconclusive, HPGD inh inconclusive
O=C(c1ccc2c(c1)OCO2)C1CCCN(C(=O)Nc2ccc(F)cc2F)C1 (configuration not stated)	none (no result: PNC inhibitor, HPGD inh)
CN(C)c1ccc(N2CC(C)(C)C2=O)cc1	none (no result: PNC inhibitor, HPGD inh)
COc1ccc(Cn2c(=S)[nH]c3cc(OC)c(OC)cc3c2=O)cc1	none (no result: PNC inhibitor, HPGD inh)
C=C(C)COc1ccc(-c2nc(N)ncc2-c2ccc(OC)cc2)c(O)c1	ALDH1A1 block inconclusive, HttQ103 aggreg inconclusive, HPGD inh inconclusive
COc1ccc(C(=O)N/C(=C\c2cccc([N+](=O)[O-])c2)C(=O)Nc2cccc(C(=O)O)c2)cc1	ALDH1A1 block 13µM, HTT cytoprotect inconclusive (no result: PNC inhibitor, HPGD inh)
O=S(=O)(c1ccc(Cl)cc1)c1nc(-c2ccco2)oc1N1CCOCC1	none (no result: PNC inhibitor, ALDH1A1 block, HPGD inh)
O=C(NC1CCCCC1)C(c1ccncc1)N(Cc1ccccc1)C(=O)c1ccc(-c2ccccc2)[nH]1 (configuration not stated)	ALDH1A1 block 22.4µM, HttQ103 aggreg inconclusive
CNc1ccnc(-c2cccc(NS(C)(=O)=O)c2)n1	none (no result: PNC inhibitor, HttQ103 aggreg, CBFb-RUNX1 inh, HPGD inh)
CC(=O)Nc1ccn(C2OC(C(COC(C)=O)NC(=O)C(COCc3ccccc3)NC(=O)OC(C)(C)C)C(OC(C)=O)C2OC(C)=O)c(=O)n1 (configuration not stated)	none (no result: PNC inhibitor, ALDH1A1 block, HttQ103 aggreg, HTT cytoprotect, HPGD inh)
Cc1nc2cc(C(=O)N3CCc4ccccc43)ccc2n1-c1ccc(F)c(F)c1	ALDH1A1 block inconclusive, HttQ103 aggreg inconclusive, HPGD inh 14µM
CC(OCc1ccccc1)C(NC(=O)OC(C)(C)C)C(=O)NC1COC2CC(n3ccc(=O)[nH]c3=O)OC12 (configuration not stated)	none (no result: PNC inhibitor, ALDH1A1 block, HttQ103 aggreg, HTT cytoprotect, HPGD inh)
N=C(CC1CC(=O)NC(=O)C1)C1=C(O)CCCC1=O	PNC inhibitor inconclusive (no result: HPGD inh)
Fc1ccccc1NC(=S)Nc1cccc2cnccc12	ALDH1A1 block 18µM (no result: PNC inhibitor, HPGD inh)
COc1ccc(NC(=O)C(OC(=O)c2ccc([N+](=O)[O-])o2)c2ccccc2)cc1Cl (configuration not stated)	ALDH1A1 block 2.5µM
Cc1ccc(SCC2(O)CCN(S(=O)(=O)c3ccc(Cl)cc3)CC2)cc1	PNC inhibitor -100, ALDH1A1 block inconclusive, HttQ103 aggreg inconclusive, HTT cytoprotect inconclusive
O=C(COC(=O)C1CC1)c1c[nH]c2ccccc12	PNC inhibitor -80, HttQ103 aggreg 0.032µM (no result: HTT cytoprotect)
CN(CCO)C1=NS(=O)(=O)c2cc([N+](=O)[O-])ccc21	ALDH1A1 block inconclusive, HttQ103 aggreg 6.3µM (no result: PNC inhibitor, HPGD inh)
Cc1noc(C)c1-c1ccc2ncnc(NCCN3CCOCC3)c2c1	none (no result: PNC inhibitor, HttQ103 aggreg, CBFb-RUNX1 inh, HPGD inh)
Cc1ccc(N2C(=N)/C(=C3/Nc4ccccc4S3)C(c3ccccc3)C2=O)cc1 (configuration not stated)	PNC inhibitor inconclusive, ALDH1A1 block 9.5µM, HttQ103 aggreg inconclusive (no result: HPGD inh)
CCCCCc1nnc(NC(=O)C2CCCO2)s1 (configuration not stated)	ALDH1A1 block inconclusive
CCN1C(=O)/C(=C\N(C)C)NC1=S	none (no result: HTT cytoprotect)
C[C@@H]1/C=C\CC(=O)OC[C@H](C)C(=O)N[C@@H](Cc2ccccc2)C(=O)OC1	HTT cytoprotect inconclusive (no result: PNC inhibitor, HttQ103 aggreg, HPGD inh)
O=C(O)Cn1cccc1C(=O)c1ccccc1	PNC inhibitor inconclusive, ALDH1A1 block 14µM, CBFb-RUNX1 inh inconclusive
COc1ccc(S(=O)(=O)NCCSCc2ccco2)cc1	PNC inhibitor inconclusive, ALDH1A1 block 2.82µM, HttQ103 aggreg inconclusive, CBFb-RUNX1 inh inconclusive
Cc1cccc(NC(=O)C2CCCC2)c1	none
O=C(O)C1CSC2c3ccccc3C(=O)N12 (configuration not stated)	PNC inhibitor inconclusive, ALDH1A1 block 7.5µM, HPGD inh inconclusive
Cc1ccccc1C(=O)O/N=C(\N)c1cccc([N+](=O)[O-])c1	ALDH1A1 block inconclusive, HPGD inh 2.82µM
O=C1CCN(CCc2ccccc2)CCN1C(CSc1ccc(Br)cc1)c1ccccc1 (configuration not stated)	none (no result: PNC inhibitor, ALDH1A1 block, HttQ103 aggreg, HTT cytoprotect, HPGD inh)
S=C(NCC1CCCO1)Nc1cccc(Cl)c1 (configuration not stated)	HttQ103 aggreg inconclusive (no result: PNC inhibitor, HPGD inh)
COC(=O)[C@@]1(Cc2ccccc2)[C@H]2c3cc(C(=O)N4CCCC4)n(Cc4ccc(O)c(OC)c4)c3C[C@H]2CN1C(=O)c1ccccc1	ALDH1A1 block inconclusive (no result: PNC inhibitor, HttQ103 aggreg)
CCN(CC)S(=O)(=O)c1ccc(O)c(NC(=O)c2ccc(N3CCOCC3)c([N+](=O)[O-])c2)c1	ALDH1A1 block 0.71µM, HPGD inh 32µM (no result: HTT cytoprotect)
CCN1CCCc2cc(CN(CCN3CCOCC3)C(=S)Nc3cccc(OC)c3)ccc21	ALDH1A1 block 16µM, CBFb-RUNX1 inh inconclusive (no result: PNC inhibitor, HPGD inh)
O=C(O)COc1cccc(-c2ocnc2-c2nc(-c3ccccc3)c(-c3ccccc3)o2)c1	ALDH1A1 block inconclusive, HPGD inh inconclusive (no result: PNC inhibitor, HttQ103 aggreg)
Cc1ccc(C2CC2C(=O)NNC(=S)Nc2cccc(Cl)c2)cc1 (configuration not stated)	PNC inhibitor inconclusive, ALDH1A1 block 7.08µM, HttQ103 aggreg inconclusive
CC1(C#CC[N+]2(C)CCCCC2)CCC2C(O1)c1ccccc1OC2(C)C (configuration not stated)	ALDH1A1 block 31.6µM (no result: PNC inhibitor, HPGD inh)
N=C(N)S[C@H]1c2ccccc2-c2cc([N+](=O)[O-])ccc21	none (no result: PNC inhibitor, HttQ103 aggreg, CBFb-RUNX1 inh)
COc1ccc(S(=O)(=O)Nc2cc(C(=O)NC3CCCCCC3)ccc2N2CCOCC2)cc1	ALDH1A1 block 3.5µM
CCOC(=O)CCC(=O)Nc1ccc(S(=O)(=O)N2CCCCC2)cc1	none (no result: PNC inhibitor, HPGD inh)
COc1cc(-c2nc(S(=O)(=O)c3ccc(C)cc3)c(N3CCOCC3)o2)cc(OC)c1OC	PNC inhibitor inconclusive, ALDH1A1 block 1.1µM
CC(NC(=O)c1sc2ccccc2c1Cl)C1CCCO1 (configuration not stated)	none
